According to PubChem BioAssay (NCI):
Compounds without any hit were thinned out: in the full panel of roughly 79,000, 15% have a hit. Unmarked numbers belong to inactive results. Activity calls are given as the source filed them. No stated cut-off is given here; in the data, active means growth inhibition above about 70%; inactive means the rest.

Key:
[1] = NCI Yeast Anticancer Drug Screen. Data for the rad50 strain (AID 155);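 further: 0% = growth of vehicle-only cultures of the same strain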; details: S. cerevisiae rad50 strain growth inhibition, active compounds read high
Method in brief: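 Cells are treated with compound, grown, and their growth is then scored against vehicle-only cultures of the same repair-deficient yeast strain.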

[2] = NCI Yeast Anticancer Drug Screen. Data for the mec2-1 strain (AID 157); details: S. cerevisiae mec2-1 strain, active compounds read high
Method in brief: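 Strain: mec2-1 (DNA repair/cell cycle alteration). Compound exposure, then growth measured; inhibition expressed relative to vehicle.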

[3] = NCI Yeast Anticancer Drug Screen. Data for the sgs1 mgt1 strain (AID 161);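 further: 0% = growth of cultures given vehicle only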; details: S. cerevisiae sgs1 mgt1 strain, active compounds read high
Method in brief: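 Inhibition of yeast growth, normalised to vehicle-treated controls, is reported for a strain bearing genetic alterations in DNA damage repair.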

[4] = NCI Yeast Anticancer Drug Screen. Data for the cln2 rad14 strain (AID 165);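 further: 0% = growth equal to vehicle treated cultures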; details: S. cerevisiae cln2 rad14 strain, active compounds read high
Method in brief: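 Compounds are applied to the cln2 rad14 yeast strain, and growth is then compared with that of vehicle-treated cultures to give inhibition.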

[5] = NCI Yeast Anticancer Drug Screen. Data for the bub3 strain (AID 167); details: S. cerevisiae bub3 mutant strain, active compounds read high
Method in brief: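 Part of a panel of yeast mutants defective in DNA damage repair or cell cycle regulation. Each strain is grown with compound, and inhibition is calculated relative to solvent-treated cultures.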

[6] = NCI Yeast Anticancer Drug Screen. Data for the mlh1 rad18 strain (AID 175); details: S. cerevisiae mlh1 rad18 strain growth inhibition, active compounds read high
Method in brief: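 Read-out is yeast growth inhibition, calculated against vehicle-only controls. The compound was applied to a strain engineered with DNA damage repair alterations.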

[7] = at 5.0 µM (retest, dose inferred, filed as 0.5)
[8] = at 50.0 µM (retest, dose inferred, filed as 5.0)

Structure (SMILES)	growth inhibition [1, 7]	growth inhibition [1, 8]	growth inhibition ([1]; at 50.0 µM)	growth inhibition [2, 7]	growth inhibition [2, 8]	growth inhibition ([2]; at 50.0 µM)	growth inhibition [3, 7]	growth inhibition [3, 8]	growth inhibition ([3]; at 50.0 µM)	growth inhibition [4, 7]	growth inhibition [4, 8]	growth inhibition ([4]; at 50.0 µM)	growth inhibition [5, 7]	growth inhibition [5, 8]	growth inhibition ([5]; at 50.0 µM)	growth inhibition [6, 7]	growth inhibition [6, 8]	growth inhibition ([6]; at 50.0 µM)
Cc1ccc(Cl)cc1NC(=O)N(C)CCOC(=O)Nc1cccc(Cl)c1	32%	95% (active)	88.7% (active)	31%	97% (active)	91% (active)	41%	97% (active)	92.9% (active)	22%	97% (active)	90% (active)	23%	94% (active)	92.3% (active)	41%	98% (active)	90.5% (active)
CCc1c(C(=O)OC)c(C(=O)OC)c(-c2ccccc2)n1CCn1c(CC)c(C(=O)OC)c(C(=O)OC)c1-c1ccccc1	-2%	82% (active)	50.1%	-2%	64%	38.2%	-2%	74% (active)	28.6%	1%	52%	25.5%	1%	83% (active)	98.5% (active)	2%	54%	40.4%
CC(=O)c1ccc2sc3ccccc3c2c1	-92%	96% (active)	96% (active)	-45%	72% (active)	57.6%	-59%	88% (active)	70.2% (active)	-52%	86% (active)	33.4%	-51%	85% (active)	88% (active)	-120%	92% (active)	88.3% (active)
O=C(Nc1cccc(Cl)c1)OCCN(CCOC(=O)Nc1cccc(Cl)c1)C(=O)Nc1cccc(Cl)c1	31%	76% (active)	77.8% (active)	27%	80% (active)	51.4%	36%	83% (active)	90.9% (active)	54%	77% (active)	90.4% (active)	53%	79% (active)	80.4% (active)	62%	81% (active)	83.2% (active)
C=C1C(=O)O[C@@H]2C[C@@]3(C)CCC[C@H](C)C3=C[C@H]12	11%	91% (active)	50.5%	23%	98% (active)	67.2%	24%	98% (active)	81.7% (active)	6%	64%	41.5%	4%	95% (active)	81.3% (active)	14%	96% (active)	68.5%
C=C1C(=O)C23CC[C@H]4C(C)(CCC[C@]4(C)C(=O)O)[C@@H]2CCC1C3 (stereo partly drawn)	94% (active)	99% (active)	90.5% (active)	96% (active)	99% (active)	93.7% (active)	93% (active)	99% (active)	93% (active)	72% (active)	99% (active)	88.3% (active)	95% (active)	99% (active)	92% (active)	97% (active)	99% (active)	92.7% (active)
Cc1ccc(NC(=S)SCc2ccco2)cc1Cl	22%	99% (active)	99.5% (active)	5%	99% (active)	99.8% (active)	12%	99% (active)	99.7% (active)	-3%	99% (active)	99.5% (active)	-3%	99% (active)	99.7% (active)	20%	99% (active)	99.6% (active)
C=CC1(NC(=O)c2ccccc2)CCC(C(C)(C)C)CC1 (stereo not drawn)	-10%	96% (active)	48.9%	-5%	89% (active)	-0.2%	-5%	94% (active)	43.6%	5%	86% (active)	10.6%	2%	95% (active)	49.9%	-7%	93% (active)	40.4%
CN(C)CC(CN1CCCC1)C(=O)c1ccccc1 (stereo not drawn)	13%	24%	56.6%	-2%	36%	41.4%	13%	32%	66.5%	26%	33%	11.2%	6%	39%	65.5%	15%	32%	75.2% (active)
CC[O-].CC[O-].[O-]c1ccccc1C=Nc1ccccc1.[O-]c1ccccc1C=Nc1ccccc1.[Ti+4]	23%	23%	50.5%	22%	22%	14.8%	12%	12%	19.8%	13%	13%	29.9%	12%	12%	19.9%	23%	23%	19.9%
CCC1=CCC2C(=O)c3cc4ccccc4cc3C(=O)C2C1 (stereo not drawn)	11%	26%	89.3% (active)	11%	64%	96.2% (active)	9%	-4%	89.6% (active)	2%	20%	37.5%	10%	61%	93% (active)	7%	46%	94.8% (active)
Cc1ccc(S(=O)(=O)CC2COC(CS(=O)(=O)c3ccc(C)cc3)CO2)cc1 (stereo not drawn)	2%	3%	-14.7%	1%	6%	33.7%	10%	-6%	3%	8%	5%	33.1%	2%	11%	66.4%	-2%	1%	28.8%
O=C1c2ccccc2CN1Cc1ccc(Cl)c(Cl)c1	-1%	93% (active)	84.4% (active)	-3%	95% (active)	42.2%	-1%	96% (active)	93.1% (active)	-1%	81% (active)	45.5%	3%	92% (active)	79.4% (active)	-2%	91% (active)	65%
CCCCCCCCCCCC(=O)OCC1OC(OC)C(NC(=O)N(CCCl)N=O)C(O)C1O (stereo not drawn)	39%	39%	79.9% (active)	20%	20%	67.5%	21%	21%	90.5% (active)	17%	17%	30.5%	13%	13%	77.4% (active)	14%	14%	76% (active)
CCCCCCCCCc1cccc(N2C(N)=NC(N)=NC2(C)C)c1	99% (active)	88% (active)	99.3% (active)	100% (active)	28%	99.6% (active)	99% (active)	42%	99.6% (active)	99% (active)	19%	99% (active)	98% (active)	12%	99.4% (active)	99% (active)	29%	99.4% (active)
CC(/C=C1\CCC(CN(C)C)C1=O)c1cccc(Br)c1 (stereo not drawn)	-11%	97% (active)	93.8% (active)	-1%	99% (active)	94% (active)	5%	97% (active)	93.5% (active)	16%	98% (active)	92.2% (active)	18%	99% (active)	92.7% (active)	7%	98% (active)	91.6% (active)
OCCc1ccccc1C(c1ccccc1)c1ccccc1	5%	98% (active)	99.3% (active)	-4%	99% (active)	99.4% (active)	1%	-16%	99.2% (active)	8%	99% (active)	98.8% (active)	0%	99% (active)	99.2% (active)	4%	99% (active)	98.9% (active)
CC(C)N(CCO)CC(O)Cn1cnc2c(N)ncnc21 (stereo not drawn) (tested in a mixture with another compound)	-17%	0%	-37.5%	-9%	-8%	7.75%	-14%	1%	-15.6%	-18%	-6%	40.2%	-8%	-6%	-4.65%	-8%	-5%	43%
CCCCc1c2c(nc3c1CCC/C3=C\c1ccccc1)C(=O)C(CN(C)C)CC2 (stereo not drawn)	16%	96% (active)	86.3% (active)	10%	97% (active)	89.1% (active)	29%	97% (active)	86.5% (active)	11%	96% (active)	86.8% (active)	13%	95% (active)	84.5% (active)	11%	96% (active)	84.5% (active)
CC(=O)Nc1c(Cl)ccc2c1Cc1cc([N+](=O)[O-])ccc1-2	19%	92% (active)	91% (active)	2%	19%	45.8%	6%	-39%	49.5%	-3%	44%	47.9%	-7%	10%	10.7%	-9%	66%	90.8% (active)
CCCCc1ccc2c(c1)Nc1cc3ccccc3cc1N2	-3%	55%	86.3% (active)	1%	26%	44.5%	0%	56%	54.9%	-13%	30%	33.4%	6%	81% (active)	77.8% (active)	7%	59%	95% (active)
COC1CCC2(C)C(=CCC3C4CC(OC(C)=O)CC4(C)CCC32)C1 (stereo not drawn)	0%	5%	5.25%	-2%	5%	0.45%	2%	3%	-4.15%	-1%	4%	9.5%	0%	6%	-7.3%	2%	9%	-4.2%
O=[N+]([O-])c1ccc(CCCCc2ccc([N+](=O)[O-])cc2)cc1	-5%	-8%	-6.1%	3%	-18%	3%	2%	-9%	-1.8%	-2%	-10%	-59.9%	13%	21%	7.35%	-10%	-16%	29%
CCCCN(CCCC)CC(O)c1cc(-c2ccc(Cl)cc2)nc2c(Cl)cccc12 (stereo not drawn)	1%	6%	99% (active)	-2%	1%	99.5% (active)	1%	12%	99.2% (active)	-3%	-13%	98.5% (active)	-4%	0%	98.8% (active)	-3%	-4%	99.3% (active)
O=C(N/N=C/c1cc(Br)ccc1O)c1ccccc1	59%	61%	-23.9%	32%	53%	-18.9%	64%	82% (active)	5.65%	21%	25%	-33.9%	79% (active)	89% (active)	-12.6%	92% (active)	90% (active)	-6.75%
O=C1CNC(=O)c2cc(N=Cc3cc(Br)ccc3O)ccc2N1	10%	95% (active)	82% (active)	8%	98% (active)	62%	13%	96% (active)	93.5% (active)	2%	30%	22.6%	-1%	95% (active)	43.4%	12%	97% (active)	71.9% (active)
